PfG6PD inh = PfG6PD (Plasmodium falciparum) enzyme inhibition; 350,000 compounds, 0.78% hits; AID 504690; PfGluPho enzyme, NADPH resazurin-diaphorase fluorescence; inhibition, % at 20 µM;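 active = inhibition reaching at least a set limit at 20 µM in the primary screen, cut at about 59% in these data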;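 note: 0% = DMSO wells with substrate and 100% = DMSO wells lacking glucose-6-phosphate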
H9c2 protect = modulators protecting cardiomyocytes from myocardial damage; 360,000 compounds, 0.63% hits; H9c2 cardiomyocytes, H2O2 injury protection, ATPLite, 2 h; protection from H2O2 cell death, % at 20 µM;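 active = compounds giving at least 50% protection of heart cells from peroxide-induced death in the single-dose screen, raw or plate-pattern-corrected value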;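 note: 0% = DMSO wells with peroxide and 100% = DMSO wells without peroxide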
NadD block = inhibitors of Staphylococcus aureus NadD. purified NadD enzyme, colorimetric absorbance read-out. inhibition, % at 20 µM. 360,000 compounds, 0.78% hits. AID 602399; in the data active = inhibition above about 26%
A3G deaminase = APOBEC3G (human) deaminase inhibition; Q9HC16; recombinant A3G, ssDNA deamination FAM/TAMRA fluorescence; inhibition, % at 20 µM; 330,000 compounds, 0.28% hits;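 active = inhibition of at least 40% at 20 µM, with no more than 30% in the related APOBEC3A deaminase screen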;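 note: plate controls were DMSO wells with A3G for no effect and wells lacking A3G enzyme for full effect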
Target sequence (Q9HC16 whole entry, looked up): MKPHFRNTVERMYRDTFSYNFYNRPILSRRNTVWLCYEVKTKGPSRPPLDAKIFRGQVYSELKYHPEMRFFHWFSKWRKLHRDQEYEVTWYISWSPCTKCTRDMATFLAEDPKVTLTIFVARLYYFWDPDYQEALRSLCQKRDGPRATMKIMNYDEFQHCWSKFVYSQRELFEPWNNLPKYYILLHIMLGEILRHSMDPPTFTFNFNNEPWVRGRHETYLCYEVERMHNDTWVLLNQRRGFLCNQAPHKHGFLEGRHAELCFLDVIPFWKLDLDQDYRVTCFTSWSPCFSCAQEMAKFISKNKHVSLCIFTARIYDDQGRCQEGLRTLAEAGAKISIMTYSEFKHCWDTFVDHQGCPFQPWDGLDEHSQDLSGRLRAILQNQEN
H9c2 TAG inh = triacylglycerol accumulation inhibition; H9c2 cells, Nile Red lipid (TAG) fluorescence; cells loaded with 200 µM oleic acid; inhibition, % at 12.5 µM; 230,000 compounds, 0.66% hits;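 active = pattern-corrected inhibition of lipid staining of at least 50% with the nuclear-stain viability signal not falling by more than 50%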;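 note: 0% = DMSO wells and 100% = triacsin C control wells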
A3A deaminase = inhibitors of human APOBEC3A DNA deaminase; P31941; recombinant A3A, FAM/TAMRA ssDNA deamination fluorescence; inhibition, % at 20 µM; 330,000 compounds, 0.41% hits; AID 493011;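 active = at least 40% inhibition at 20 µM here, with at most 30% in a related deaminase screen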;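 note: plate controls were A3A with DMSO for no effect and wells lacking A3A enzyme for full effect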
Target sequence (P31941 whole entry, looked up): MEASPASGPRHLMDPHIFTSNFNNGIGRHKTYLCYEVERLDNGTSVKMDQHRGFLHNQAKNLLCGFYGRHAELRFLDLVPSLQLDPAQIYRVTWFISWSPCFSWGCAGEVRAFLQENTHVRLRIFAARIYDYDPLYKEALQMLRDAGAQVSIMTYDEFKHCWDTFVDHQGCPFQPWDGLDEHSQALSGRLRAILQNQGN
NadD conf = NadD (S. aureus) inhibition, single concentration confirmation; shares compounds with NadD block; purified S. aureus NadD, colorimetric enzyme assay; inhibition, % at 20 µM; 2,000 compounds, 13% hits; AID 624309; in the data active = inhibition mostly above about 42%, no sharp cut-off; inactive = mostly below about 42%
Starred values were filed as active, the others as inactive; nt = no result shown. Hits are enriched below; roughly 2.9% of the tested compounds scored in any of these assays.

SMILES	PfG6PD inh	H9c2 protect	NadD block	A3G deaminase	H9c2 TAG inh	A3A deaminase	NadD conf
Cc1sc2ncnc(N3CCC(C(=O)Nc4nnc(SCc5ccccc5F)s4)CC3)c2c1C	-18	-3	47*	-7	-8	2	4
CS(=O)(=O)c1ccc(C(=O)Nc2nc(-c3ccco3)c(-c3ccco3)s2)cc1	24	-2	29*	65	-13	83	7
O=C(NCc1ccccc1C(F)(F)F)c1cccc2c1C(=O)c1ccc(N3CCC(N4CCCCC4)CC3)cc1S2(=O)=O	-21	-43	21	nt	-56	nt	nt
CC(C)(C)C(=O)c1sc2nc(-c3cccs3)cc(C(F)(F)F)c2c1N	-11	-8	-2	-15	nt	-10	nt
N#Cc1ccc(NC(=O)Nc2ccc(Oc3ccc(NC(=O)Nc4ccc(C#N)cc4)cc3)cc2)cc1	-3	-20	28*	10	nt	1	-2
Cn1c(CNC(=O)c2ccc(Cl)c(Cl)c2)nnc1SCC(=O)Nc1sc2c(c1C#N)CCCC2	2	0	45*	-2	6	1	9
Cc1ccc(Cn2c(C3CCCN3c3nc(-c4cc(Cl)c(N)c(Cl)c4)cs3)nc3cc(Cl)c(Cl)cc32)cc1 (stereo unspecified)	11	14	51*	0	9	-1	43*
CCCCCC(=O)N1CC2(CC(c3cccc(NC(=O)[C@@H]4CCC(=O)N4)c3)=NO2)C[C@@H]1C(N)=O (stereo partly specified)	-5	2	4	-5	6	-3	nt
Cc1cccc2sc(NNC(=O)c3ccc(S(=O)(=O)N4CC(C)CC(C)C4)cc3)nc12 (stereo unspecified)	4	14	58*	7	17	-1	54*
O=C(CCc1nc(-c2ccccc2F)no1)Nc1cccnc1	-1	2	66*	-4	nt	-1	-4
CCOC(=O)c1cc(-c2ccco2)nc2c1c(C)nn2-c1ccccc1	7	-1	33*	0	3	4	8
Oc1cccc(/C=N/NC(=S)Nc2cccnc2)c1O	19	23	1	nt	nt	nt	nt
COc1cc2c(cc1NC(=O)C(C)N1CCN(S(=O)(=O)c3ccccc3[N+](=O)[O-])CC1)oc1ccccc12 (stereo unspecified)	-7	-1	38*	-4	nt	-1	-1
COc1cc(/C=C(\C#N)C(N)=O)ccc1OCc1c(C)no[n+]1[O-]	16	0	-5	-3	8	-3	nt
O=C(NCCN1C(=O)S/C(=C\c2ccc(Cl)c(Cl)c2)C1=O)c1ccc2c(c1)C(=O)N(Cc1ccncc1)C2=O	0	-22	28*	-3	nt	-3	-4
CSc1ccc(C(c2c(C(=O)O)[nH]c3ccccc23)c2c(C(=O)O)[nH]c3ccccc23)cc1	-12	4	37*	-8	4	-4	48*
CC(C)(C)OC(=O)N1Cc2ccccc2C[C@H]1C(=O)NCC(=O)NCC1CCCO1 (stereo partly specified)	-1	0	7	-3	nt	-2	nt
CC(C)(C)c1ccc(C(O)c2ncc(-c3ccccc3F)[nH]2)cc1 (stereo unspecified)	nt	-11	-7	nt	-4	nt	nt
CCOC(=O)c1c(-c2ccccc2)csc1NC(=O)/C(C#N)=C\c1ccc(O)c(OC)c1	9	31	35*	nt	-19	nt	24
S=c1[nH]nc(-c2ccccn2)n1/N=C/c1ccc(Br)s1	23	-12	15	3	nt	-1	nt
C#CCn1c(CCNC(=O)c2ccco2)nc2ccccc21	-25	2	-3	-5	nt	2	nt
CC1c2ccccc2-c2ccccc2N1C (stereo unspecified)	18	3	3	nt	-11	nt	nt
Oc1ccc(C2=NNC(c3ccc(O)cc3)=NN2)cc1	-8	4	-7	-6	nt	-5	nt
CCN(CC)S(=O)(=O)c1ccc2oc(C(=O)NC3CC3)c(C)c2c1	8	-2	-2	-4	nt	-3	nt
Nc1ccccc1O	30	-12	5	1	nt	0	nt
SMILES	PfG6PD inh	H9c2 protect	NadD block	A3G deaminase	H9c2 TAG inh	A3A deaminase	NadD conf
CN(C)c1ccc(C=Nc2ccccc2)cc1	-19	-5	-5	2	nt	6	nt
CNc1nc(Nc2ccc(Br)cc2)nc(N)c1[N+](=O)[O-]	-16	-9	9	0	nt	5	nt
Cc1c(C=N)c(O)n(C)c(=O)c1C#N	5	2	-5	4	-4	3	nt
CCN1CCN(Cc2ccc(NC(=O)c3cc(NC(=O)c4nccnc4N)cc(OC)c3)cc2C(F)(F)F)CC1	13	-11	-2	0	15	-1	nt
O=C(N/N=C/c1coc2ccccc2c1=O)c1cn(-c2ccccc2)nc1-c1ccccc1	-8	4	36*	-5	nt	1	20
Cc1cc(O)c(C(=O)/C=C/c2cccc([N+](=O)[O-])c2)c(=O)o1	-5	-6	35*	9	0	8	5
O=c1/c(=C\c2ccc(O)cc2)sc2n1C(c1ccccc1)C(c1ccccc1)=NN=2 (stereo unspecified)	-6	13	39*	-24	nt	-19	57*
Cc1cc(C)cc(NC(=O)C(OC(=O)c2ccc(NC(=O)CC#N)cc2)c2ccccc2)c1 (stereo unspecified)	10	-4	40*	-8	-16	0	45*
Cc1ccc(CSc2ccc3nnc(-c4cccnc4)n3n2)cc1	-5	13	1	-1	nt	2	nt
COc1ccccc1-c1nc2c(c(SCC(=O)N3CCCCC3)n1)Cc1c(CO)cnc(C)c1O2	10	37	2	-4	nt	-2	nt
CC1CCCN(C(=S)SCC(=O)c2cc(Br)cc(Br)c2O)C1 (stereo unspecified)	-20	17	64*	-1	33	3	10
COc1ccc(-c2nn(-c3ccccc3)cc2C(=O)NC(=S)NNC(=O)c2ccncc2)cc1	-39	10	58*	-8	-5	0	38
C[C@@H]1CN([C@@H](C)CO)C(=O)CCCn2nncc2CO[C@H]1CN(C)S(=O)(=O)c1cccc(C#N)c1	-4	-1	0	nt	-22	nt	nt
COc1cc(/C=C/C(=O)CC(=O)/C=C/c2ccc(O)c(OC)c2)ccc1O	-5	75*	56*	-4	14	1	52*
CCn1c2ccccc2c2cc(NC(=O)CSc3nnc(-c4ccc(OC)cc4)n3N)ccc21	-14	-12	30*	1	nt	3	33
COC(=O)c1ccc(Cc2ccc(C(=O)OC)o2)o1	10	5	6	-6	nt	0	nt
CC(=O)N1CCc2cc(S(=O)(=O)NC(CC(C)C)C(=O)N3CCCC3)ccc21 (stereo unspecified)	4	9	-14	-6	nt	-4	nt
COCc1cc(=O)n2[nH]c(-c3ccsc3-n3c(C)ccc3C)cc2n1	20	-1	56*	53	-15	57	43*
Cc1ccc(NC(=S)NC(=O)Cc2ccccc2)c(O)c1	0	-6	0	-4	nt	-2	nt
